Test results taken from publication PMC5540273 (PLoS ONE, 2017).

Experiments:
Conditions in all cases: concentration: 1 μM, replicates: in singlicate; n = 1
[1] = test system: PAK3
[2] = test system: PAK4
[3] = test system: PAK6
[4] = test system: PAK7
[5] = test system: T1, PCTK1
T1 construct: gene CDK16

[6] = test system: T2, PCTK2
T2 construct: gene CDK17

[7] = test system: T3, PCTK3
T3 construct: gene CDK18

[8] = test system: PDGFRA
[9] = test system: PDGFRB
[10] = test system: PDPK1
[11] = test system: PFTAIRE2
[12] = test system: T4, PFTK1
T4 construct: gene CDK14

[13] = test system: PHKG1
[14] = test system: PHKG2
[15] = test system: PIK3C2B
[16] = test system: PIK3C2G
[17] = test system: PIK3CA
[18] = test system: PIK3CB
[19] = test system: PIK3CD
[20] = test system: PIK3CG
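Further: KINOMEscan kinase panel screen.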

Fc1ccc(-c2nc3n(c2-c2ccncc2)CCS3)cc1 [GI98581]
%Inh [1]: 42% | %Inh [2]: 0% | %Inh [3]: 0% | %Inh [4]: 0% | %Inh [5]: 12% | %Inh [6]: 0% | %Inh [7]: 20% | %Inh [8]: 0% | %Inh [9]: 16% | %Inh [10]: 36% | %Inh [11]: 11% | %Inh [12]: 16% | %Inh [13]: 0% | %Inh [14]: 0% | %Inh [15]: 92.7% | %Inh [16]: 0% | %Inh [17]: 91.9% | %Inh [18]: 0% | %Inh [19]: 0% | %Inh [20]: 81%

CC(C)c1cc(-c2ccc3c(N)n[nH]c3c2)nc(N)n1 [GSK2250882]
%Inh [1]: 0% | %Inh [2]: 0% | %Inh [3]: 0% | %Inh [4]: 6% | %Inh [5]: 0% | %Inh [6]: 9% | %Inh [7]: 11% | %Inh [8]: 0% | %Inh [9]: 18% | %Inh [10]: 74% | %Inh [11]: 26% | %Inh [12]: 4% | %Inh [13]: 1% | %Inh [14]: 5% | %Inh [15]: 0% | %Inh [16]: 0% | %Inh [17]: 0% | %Inh [18]: 0% | %Inh [19]: 0% | %Inh [20]: 5%

COc1ccc(Nc2nccc(-c3ccc(NC(=O)c4cc5cc(F)ccc5[nH]4)cc3)n2)cc1 [GSK1229496]
%Inh [1]: 0% | %Inh [2]: 0% | %Inh [3]: 0% | %Inh [4]: 5% | %Inh [5]: 0% | %Inh [6]: 0% | %Inh [7]: 0% | %Inh [8]: 0% | %Inh [9]: 47% | %Inh [10]: 0% | %Inh [11]: 0% | %Inh [12]: 13% | %Inh [13]: 0% | %Inh [14]: 0% | %Inh [15]: 0% | %Inh [16]: 0% | %Inh [17]: 0% | %Inh [18]: 0% | %Inh [19]: 0% | %Inh [20]: 2%

CC(=O)c1c(C)c2cnc(Nc3ccc(N4CCNCC4)cn3)nc2n(C2CCCC2)c1=O
%Inh [1]: 6% | %Inh [2]: 0% | %Inh [3]: 0% | %Inh [4]: 0% | %Inh [5]: 0% | %Inh [6]: 10% | %Inh [7]: 8% | %Inh [8]: 0% | %Inh [9]: 0% | %Inh [10]: 0% | %Inh [11]: 0% | %Inh [12]: 5% | %Inh [13]: 10% | %Inh [14]: 12% | %Inh [15]: 0% | %Inh [16]: 0% | %Inh [17]: 3% | %Inh [18]: 0% | %Inh [19]: 0% | %Inh [20]: 12%

CC(=O)c1c(C)c2cnc(Nc3ccn(C)n3)nc2n(C2CCCC2)c1=O
%Inh [1]: 0% | %Inh [2]: 0% | %Inh [3]: 0% | %Inh [4]: 0% | %Inh [5]: 0% | %Inh [6]: 0% | %Inh [7]: 100% | %Inh [8]: 0% | %Inh [9]: 0% | %Inh [10]: 0% | %Inh [11]: 0% | %Inh [12]: 0% | %Inh [13]: 0% | %Inh [14]: 2% | %Inh [15]: 0% | %Inh [16]: 0% | %Inh [17]: 0% | %Inh [18]: 0% | %Inh [19]: 18% | %Inh [20]: 61%

O=C(Nc1n[nH]c2cc(-c3ccsc3)ccc12)C1CC1 [SB-732932]
%Inh [1]: 0% | %Inh [2]: 22% | %Inh [3]: 7% | %Inh [4]: 0% | %Inh [5]: 13% | %Inh [6]: 31% | %Inh [7]: 8% | %Inh [8]: 57% | %Inh [9]: 80% | %Inh [10]: 0% | %Inh [11]: 13% | %Inh [12]: 5% | %Inh [13]: 21% | %Inh [14]: 0% | %Inh [15]: 14% | %Inh [16]: 0% | %Inh [17]: 3% | %Inh [18]: 8% | %Inh [19]: 0% | %Inh [20]: 6%

O=c1cc(N2CCOCC2)nc2n(Cc3cccc(Cl)c3Cl)c3ccccc3n12 [GSK2299009]
%Inh [1]: 42% | %Inh [2]: 0% | %Inh [3]: 21% | %Inh [4]: 12% | %Inh [5]: 8% | %Inh [6]: 8% | %Inh [7]: 20% | %Inh [8]: 0% | %Inh [9]: 51% | %Inh [10]: 0% | %Inh [11]: 29% | %Inh [12]: 19% | %Inh [13]: 7% | %Inh [14]: 3% | %Inh [15]: 0% | %Inh [16]: 0% | %Inh [17]: 7% | %Inh [18]: 97.5% | %Inh [19]: 3% | %Inh [20]: 1%

CCn1c(-c2ccccc2)nc2cnccc21 [SB-733416]
%Inh [1]: 14% | %Inh [2]: 0% | %Inh [3]: 0% | %Inh [4]: 0% | %Inh [5]: 4% | %Inh [6]: 0% | %Inh [7]: 0% | %Inh [8]: 0% | %Inh [9]: 16% | %Inh [10]: 0% | %Inh [11]: 0% | %Inh [12]: 27% | %Inh [13]: 0% | %Inh [14]: 0% | %Inh [15]: 0% | %Inh [16]: 0% | %Inh [17]: 0% | %Inh [18]: 0% | %Inh [19]: 13% | %Inh [20]: 0%

NS(=O)(=O)c1cccc(N/C=C2\C(=O)Nc3ccc(S(=O)(=O)Cc4c(Cl)cccc4Cl)cc32)c1 [GSK398099]
%Inh [1]: 0% | %Inh [2]: 0% | %Inh [3]: 5% | %Inh [4]: 4% | %Inh [5]: 6% | %Inh [6]: 0% | %Inh [7]: 21% | %Inh [8]: 0% | %Inh [9]: 20% | %Inh [10]: 0% | %Inh [11]: 26% | %Inh [12]: 5% | %Inh [13]: 0% | %Inh [14]: 0% | %Inh [15]: 4% | %Inh [16]: 0% | %Inh [17]: 16% | %Inh [18]: 0% | %Inh [19]: 0% | %Inh [20]: 41%

Cc1c(Cn2c(C)c(C)n3c(=O)cc(N4CCOCC4)nc23)cccc1C(F)(F)F [GSK2328680]
%Inh [1]: 0% | %Inh [2]: 19% | %Inh [3]: 0% | %Inh [4]: 0% | %Inh [5]: 0% | %Inh [6]: 0% | %Inh [7]: 31% | %Inh [8]: 0% | %Inh [9]: 16% | %Inh [10]: 0% | %Inh [11]: 8% | %Inh [12]: 10% | %Inh [13]: 0% | %Inh [14]: 0% | %Inh [15]: 4% | %Inh [16]: 0% | %Inh [17]: 20% | %Inh [18]: 99.1% | %Inh [19]: 80% | %Inh [20]: 4%

CNc1nc(-c2ccc3c(N)n[nH]c3c2)cc(N2C[C@@H](C(=O)NC3CCCCC3)OC[C@H]2C)n1 [GSK2375584]
%Inh [1]: 0% | %Inh [2]: 0% | %Inh [3]: 0% | %Inh [4]: 24% | %Inh [5]: 0% | %Inh [6]: 10% | %Inh [7]: 21% | %Inh [8]: 0% | %Inh [9]: 35% | %Inh [10]: 79% | %Inh [11]: 13% | %Inh [12]: 25% | %Inh [13]: 3% | %Inh [14]: 13% | %Inh [15]: 0% | %Inh [16]: 0% | %Inh [17]: 4% | %Inh [18]: 34% | %Inh [19]: 0% | %Inh [20]: 9%
